We go through 22 compounds from PubChem BioAssay (EPA / NIEHS).

Read-out in assay [1]: Monokine induced gamma interferon (MIG), CXCL9 (gene 4283)
Nature of the assay: BSK_3C_MIG: BioMAP Diversity Plus: 3C Assay for Monokine induced gamma interferon (MIG) Biomarker Activity (AID 2283021).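 For AC50: MIG protein level measured by immunoassay in the treated endothelial cultures.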 The settings on record: primary human endothelial cells (HUVEC); actives raise or lower the signal. The method in brief:
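Endothelial primary cells (human umbilical vein) are dosed with test chemical in the 3C system. MIG levels are measured by ELISA at 24 h and fitted in both directions relative to DMSO.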

Assay [2] has as its target human Vitamin D Receptor (VDR), VDR (gene 7421) (UniProt P11473). The experiment in a line: ATG_VDR_TRANS: Attagene TRANS-FACTORIAL HepG2 Assay for human Vitamin D Receptor (VDR) (AID 2283022; active = hit-call score of the fitted dose curve at least 0.9, where 1 is the maximum). The method in brief:
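Fluorescence of labelled reporter cDNA fragments, resolved by capillary electrophoresis, gives mRNA induction after 24 h treatment of HepG2 cells carrying transfected Gal4-fusion reporter units. Activity is fitted in the positive direction with DMSO as baseline.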

The nature of assay [3]: BSK_3C_SRB: Viability Assessment in the BioMAP Diversity Plus: 3C Assay (AID 2283023).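 Note: fitted both ways against DMSO so a hit may be signal rise or drop.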 Particulars: primary human endothelial cells (HUVEC). An outline of the steps: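 Cells were dosed with chemical, cultured 24 h, fixed with 10% TCA, stained with 0.1% SRB and read at 560 nm. Human umbilical vein endothelium was used; DMSO served as negative control and baseline.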
Read-out in assay [4]: Matrix Metallopeptidase 1 (MMP1), MMP1 (gene 4312)
The experiment in a line: BSK_BE3C_MMP1: BioMAP Diversity Plus: BE3C Assay for Matrix Metallopeptidase 1 (MMP1) Biomarker Activity (AID 2283024). The settings on record: primary human bronchial epithelial cells; actives raise or lower the signal. An outline of the steps: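 MMP1 signal, measured by ELISA after a 24 h chemical exposure of human primary bronchial epithelial cells, is analysed with bidirectional fitting using DMSO as negative control.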

Assay [5] in a line: BSK_3C_Vis: BioMAP Diversity Plus: 3C Assay for Morphology Visualization (AID 2283025).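 Note: fitted both ways so gain or loss versus DMSO counts.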 Particulars: primary human endothelial cells (HUVEC). An outline of the steps:
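Morphology read by light microscopy serves as a background control for the multiplexed 3C assay in human umbilical vein endothelial cells, taken 24 h after dosing, with DMSO as the negative control and bidirectional curve fitting.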

Read-out in assay [6]: Pselectin, SELP (gene 6403)
Nature of the assay: BSK_4H_Pselectin: BioMAP Diversity Plus: 4H Assay for Pselectin Biomarker Activity (AID 2283026). Particulars: primary human endothelial cells (HUVEC); actives raise or lower the signal. The method in brief:
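Endothelial primary cells (human umbilical vein) are dosed, incubated 24 h, and assayed for surface P-selectin by ELISA; responses in either direction are fitted relative to the DMSO negative control.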

The nature of assay [7]: BSK_4H_SRB: Viability Assessment in the BioMAP Diversity Plus: 4H Assay (AID 2283027).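 For AC50: curves fitted both ways versus DMSO so AC50 may be loss or gain.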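 Note: cells exposed to compound for 24 h before staining.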 Particulars: primary human endothelial cells (HUVEC). An outline of the steps:
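HUVEC, 24 h post-dose; 10% TCA fix, 0.1% SRB stain, A560 nm. Total protein = overt cytotoxicity, parallel to biomarker read. Bidirectional fit vs DMSO baseline.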

The nature of assay [8]: BSK_BE3C_SRB: Viability Assessment in the BioMAP Diversity Plus: BE3C Assay (AID 2283028).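 For AC50: fitted both ways so AC50 may mark signal gain or loss versus DMSO.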 Particulars: primary human bronchial epithelial cells. The method in brief: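 Overt cytotoxicity was assessed as total protein in confluent human primary bronchial epithelial cultures 24 h after chemical addition, using 0.1% sulforhodamine B staining read at 560 nm.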
Read-out in assay [9]: Thrombomodulin, THBD (gene 7056)
Nature of the assay: BSK_3C_Thrombomodulin: BioMAP Diversity Plus: 3C Assay for Thrombomodulin Biomarker Activity (AID 2283029). Particulars: primary human endothelial cells (HUVEC); actives raise or lower the signal. The method in brief: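 Endothelial cells from umbilical vein are dosed with test chemical and incubated 24 h. Thrombomodulin is then quantified by ELISA, with DMSO serving as negative control and activity baseline.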

Read-out in assay [10]: Urokinase-type plasminogen activator receptor (uPAR), PLAUR (gene 5329)
Nature of the assay: BSK_4H_uPAR: BioMAP Diversity Plus: 4H Assay for Urokinase-type plasminogen activator receptor (uPAR) Biomarker Activity (AID 2283030). Particulars: primary human endothelial cells (HUVEC); actives raise or lower the signal. An outline of the steps:
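Chemicals are dosed onto human vascular endothelial primary cells (umbilical vein). After 24 h, uPAR is read by ELISA. Gain or loss of signal is fitted relative to DMSO.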

Records with an inconclusive call do not appear. The source made the active and inactive calls. Rule for the calls, unless noted: active = hit-call score of the fitted dose curve at least 0.9, where 1 is the maximum; inactive = score below 0.9.

Broadly, the AC50 is the concentration giving half of the maximal activity seen.

Sequence of human Vitamin D Receptor (VDR), VDR (gene 7421) (P11473 whole entry, looked up, the tested form may be a part): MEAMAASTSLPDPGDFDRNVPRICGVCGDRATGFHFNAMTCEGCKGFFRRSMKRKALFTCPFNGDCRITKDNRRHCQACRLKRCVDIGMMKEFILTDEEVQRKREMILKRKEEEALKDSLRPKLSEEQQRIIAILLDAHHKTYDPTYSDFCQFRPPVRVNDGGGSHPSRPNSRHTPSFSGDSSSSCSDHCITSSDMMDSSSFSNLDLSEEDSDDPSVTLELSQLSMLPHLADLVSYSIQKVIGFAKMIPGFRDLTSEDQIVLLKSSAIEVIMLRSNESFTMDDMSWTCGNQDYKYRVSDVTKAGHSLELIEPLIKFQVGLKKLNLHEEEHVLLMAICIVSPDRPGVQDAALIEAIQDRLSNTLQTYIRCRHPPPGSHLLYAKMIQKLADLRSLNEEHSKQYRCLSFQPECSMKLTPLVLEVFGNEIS

For the compound `O=C1CCCCCCCCCCCCCCO1`, the result in [1], in assay [2] and in assay [4] was inactive. The half-maximal activity concentration (AC50) is 27.1 µM (active) in assay [3]; 14.4 µM (active) in [5]; 27.6 µM (active) in [6]; 27.4 µM (active) in [7]; 9.72 µM (active) in [8]; 20 µM (active) in assay [9]. Also, the AC50 in [10] is 23.7 µM (active).
On to `O=C(O)c1cn(-c2ccc(F)cc2)c2cc(N3CCNCC3)c(F)cc2c1=O`, for which the outcome in assay [1], in assay [3], in assay [4], in [5], in [6] and in assay [7] was inactive. For the same compound, the outcome in assay [8], in assay [9] and in assay [10] was inactive.
For the compound `CCCCCCCCCCCCCCCCCC(=O)OCC(CC)CCCC` (configuration not stated), the result in assay [1], in [2], in assay [3], in assay [4], in assay [5] and in assay [6] was inactive. The result in assay [7], in assay [8], in [9] and in [10] was inactive.
Regarding `CN(CCOc1ccc(CC2SC(=O)NC2=O)cc1)c1ccccn1` (configuration not stated), the result in assay [1], in assay [3], in assay [4], in [5], in assay [7] and in assay [8] was inactive. The outcome in assay [9] was inactive. In addition, the values for the concentration at half-maximal activity (AC50) in assay [6] and in assay [10] were 1.12 µM (active) and 11.6 µM (active), respectively.
Take `CC(=O)/C=C/C1=C(C)CCCC1(C)C`: the result in assay [1], in assay [3], in assay [4], in [5], in assay [6] and in [7] was inactive. In addition, the result in [8], in [9] and in assay [10] was inactive.
As for `Cc1ccc2n[nH]nc2c1`, the outcome in [1], in assay [3], in [4], in [5], in assay [6] and in assay [7] was inactive. For the same compound, the result in [8], in assay [9] and in [10] was inactive.
For `CC(C)Oc1ccccc1O`, the outcome in assay [1], in [3], in [4], in [5], in assay [6] and in assay [7] was inactive. The result in assay [8], in [9] and in assay [10] was inactive.
With `C=C(C)C(=O)O[C@H]1C[C@@H]2CC[C@@]1(C)C2(C)C`, the AC50 in assay [1] was 34.7 µM (active); in [3], 13.8 µM (active); in assay [4] it was 20 µM (active); in [5], 12.5 µM (active); in [6] it was 11.3 µM (active); in [7], 10.9 µM (active). The results for the AC50 in [8] and in assay [10] were 34.7 µM (active) and 9.5 µM (active), respectively. Moreover, the outcome in assay [2] and in assay [9] was inactive.
For `CC(C)(COC(=O)c1ccccc1)COC(=O)c1ccccc1`, the outcome in assay [1], in [4], in [8], in assay [9] and in assay [10] was inactive. Also, the half-maximal activity concentration (AC50) in [3] was 26.8 µM (active); in assay [5] it was 38.9 µM (active); in assay [6] it was 31.7 µM (active); in assay [7] it was 23.2 µM (active).
In the case of `c1ccc2c(c1)c1cccc3ccc4cccc2c4c31`, the result in assay [1], in [3], in assay [4], in assay [5], in [6] and in assay [7] was inactive. The result in [8], in [9] and in [10] was inactive.
Take `CCCCC/C=C/C=C/C=O`: the concentration at half-maximal activity (AC50) in assay [1] is 36.5 µM (active); in assay [3], 31.1 µM (active); in [5] it was 37.4 µM (active); in [6], 27.1 µM (active); in assay [7] it was 30.5 µM (active); in assay [8], 30.3 µM (active). In addition, the AC50 in assay [10] was 35.6 µM (active). Moreover, the result in assay [4] and in assay [9] was inactive.
In the case of `O=C(O)C[C@H](O)C[C@H](O)/C=C/c1c(C2CC2)nc2ccccc2c1-c1ccc(F)cc1`, the outcome in assay [1], in assay [2], in assay [4], in assay [8], in assay [9] and in assay [10] was inactive. Besides, the concentration at half-maximal activity (AC50) in [3] was 0.0713 µM (active); in assay [5], 3.47 µM (active); in assay [6], 0.152 µM (active); in assay [7], 0.847 µM (active).
Turning to `CCCCCCCCCC=O`, the outcome in [1], in [3], in [4], in assay [5], in assay [6] and in assay [7] was inactive. The outcome in [8], in [9] and in assay [10] was inactive.
For the compound `CCC(=O)OCc1ccccc1`, the outcome in [1], in assay [2], in assay [3], in assay [4], in assay [6] and in assay [7] was inactive. Further, the result in [8], in [9] and in [10] was inactive.
For the compound `C#C[C@]1(O)CC[C@H]2[C@@H]3CCC4=Cc5oncc5C[C@]4(C)[C@H]3CC[C@@]21C`, the outcome in assay [1], in assay [4], in [8] and in assay [9] was inactive. The half-maximal activity concentration (AC50) in [3] was 3.97 µM (active); in assay [5], 37.5 µM (active); in assay [6] it was 35.2 µM (active); in assay [7], 7.33 µM (active); in assay [10], 3.97 µM (active).
In the case of `CCCCC(CC)COCCC#N` (configuration not stated), the result in assay [1], in [3], in assay [4], in assay [5], in [6] and in [7] was inactive. Also, the result in assay [8], in assay [9] and in [10] was inactive.
For `O=C(O)c1ccc([N+](=O)[O-])cc1`, the outcome in [1], in [2], in assay [3], in [4], in [5] and in assay [6] was inactive. Besides, the outcome in assay [7], in [8], in [9] and in [10] was inactive.
Take `Cc1ccc(O)c(C(C)(C)C)c1`: in [1], the outcome was inactive. Besides, the AC50 is 25 µM (active) in assay [3]; 28.3 µM (active) in assay [4]; 13.4 µM (active) in assay [5]; 34.3 µM (active) in [6]; 33.5 µM (active) in assay [7]; 31.9 µM (active) in assay [8]. For the same compound, the results for the AC50 in [9] and in [10] were 30.8 µM (active) and 28.2 µM (active), respectively.
Consider `CC1CCC(C(C)CS)CC1S` (configuration not stated), for which the concentration at half-maximal activity (AC50) in assay [1] was 36.9 µM (active); in assay [3] it was 20 µM (active); in assay [4], 36.6 µM (active); in assay [5] it was 37.1 µM (active); in assay [6], 23.9 µM (active); in [7], 30.9 µM (active). Further, the results for the half-maximal activity concentration (AC50) in assay [8] and in assay [10] were 29.9 µM (active) and 36.4 µM (active), respectively. For the same compound, the result in assay [2] and in assay [9] was inactive.
For `Nc1cc([N+](=O)[O-])ccc1Cl`, the result in assay [1], in assay [2], in assay [3], in assay [4], in assay [5] and in [6] was inactive. Moreover, the outcome in [7], in assay [8], in assay [9] and in assay [10] was inactive.
Turning to `C=C[Si](OCC)(OCC)OCC`, the result in [1], in assay [2], in assay [3], in [4], in assay [5] and in assay [6] was inactive. In addition, the outcome in assay [7], in [8], in [9] and in assay [10] was inactive.
Turning to `O=C1OC2(c3cc(Br)c(O)c(Br)c3Oc3c2cc(Br)c(O)c3Br)c2c(Cl)c(Cl)c(Cl)c(Cl)c21`, the concentration at half-maximal activity (AC50) in assay [1] is 16.3 µM (active); in assay [3] it was 3.57 µM (active); in assay [4], 0.546 µM (active); in assay [5], 8.63 µM (active); in [6], 2.19 µM (active); in assay [7], 3.51 µM (active). Also, the concentration at half-maximal activity (AC50) in assay [8] is 0.608 µM (active); in assay [9], 13.2 µM (active); in assay [10] it was 1.34 µM (active). Also, in [2], the result was inactive.
